# Test results published in ChEMBL document CHEMBL3988442, “University of Dundee, Small-Polar-MMV Screening Library” (2021).
# The whole screen tested about 48,000 compounds, of which about 13,000 (27%) showed an effect of 50% or more. The list shows a part of the results.
# Test system: Wolbachia pipientis
# Assay: Anti-Wolbachia Cell-Based Screen
# Assay type: functional
# Set-up: scale not given: in the data most compounds retested in dose-response had high values
# Details: 5 µM
row,Compound,Percent Effect [%]
1,Cc1cc(C)n(CC2CCCN2CC(=O)Nc2nnc(C)s2)n1 (stereo not drawn),-4.484
2,CCC1CN(c2cnn(C)c(=O)c2Br)CCO1 (stereo not drawn),20.16
3,CCC(CNS(C)(=O)=O)Oc1ccccc1C (stereo not drawn),8.016
4,C=C(C)Cn1ccc2cc(OC)c(F)cc2c1=O,-16.88
5,COc1ccc(C)cc1NC(=O)Nc1cnc(N2CCCC2)nc1,135.2
6,c1nc(N2CCCC2Cn2cncn2)c2ccsc2n1 (stereo not drawn),-0.0676
7,CN1CCCN(C(=O)c2cnc(Cc3c(Cl)cccc3Cl)nc2O)CC1,6.628
8,COCCC1(C(=O)O)CCCN(C(=O)c2cnc3c(c2)CCCC3)C1 (stereo not drawn),8.826
9,Cc1nc(CN2CCOC(Cn3cccn3)C2)nc2ccccc12 (stereo not drawn),103.8
10,CCC(C)(C)NC(=O)Cn1nc(C)nc1-c1cccc(C)c1,-9.782
11,O=C(c1cc(Cl)c2c(c1)OCO2)N1CCN(c2ccccn2)CC1,-15.08
12,CSc1ccc(NCC(=O)NC(=O)NCC(F)(F)F)cc1F,2.815
13,CN1CCOC(c2cncc(CCC(N)=O)n2)C1 (stereo not drawn),120.9
14,CC1CCCCN1C(=O)c1n[nH]c(=O)c2ccccc12 (stereo not drawn),115.2
15,Cc1c[nH]c(C(=O)N2CCC(c3nnc(CN(C)CCO)n3C)CC2)c1,-9.354
16,O=C(O)C(F)(F)F.O=C([C@H]1C[C@H]2OCC[C@H]2N(C(=O)c2ccncc2)C1)N1CCCC1,-2.024
17,Cc1cnc(CN2CCN(c3ccnc(-c4ccccc4)n3)CC2)cn1,144.2
18,COCc1nc(-c2ccc(S(=O)(=O)N3CCCC3)cc2)cs1,-8.912
19,CC(C)Cc1cn(C2CCN(C(C)CCn3cccn3)CC2)nn1 (stereo not drawn),2.161
20,Cc1ccccc1-n1cc(-c2ccnc(NC(CO)C(C)C)n2)cn1 (stereo not drawn),-0.3825

row,Compound,Percent Effect [%]
1,Cc1noc(C)c1-c1cc(CCC2CN(C(=O)C(C)C)CCO2)ncn1 (stereo not drawn),137.5
2,COc1cc2nc3n(c(=O)c2cc1OC)CCN(C)CC3,-3.498
3,c1cncc(O[C@H]2COCCN(C3CCC3)C2)c1,-11.18
4,Cc1nnc(C(C)Nc2cccc(COCCc3ccccc3)c2)o1 (stereo not drawn),-2.129
5,O=C(N1CCC(O)(C(F)(F)F)C1)C1(c2ccc(Cl)cc2)CC1 (stereo not drawn),16.08
6,Cc1nc(NC(=O)NCCCN2CCC(C(N)=O)CC2)sc1C,92.76
7,c1ccc(CCN2CCCC2c2cncc(Nc3nncs3)n2)cc1 (stereo not drawn),77.51
8,Cn1cc(C(=O)NC2CCN(C(=O)NCC3CCSCC3)CC2)cn1,-0.1776
9,Cc1ccoc1C(=O)N1CCOCC2(CCN(c3ncccn3)C2)C1.O=C(O)C(F)(F)F (stereo not drawn),0.2458
10,O=C(O)C(F)(F)F.O=C(c1ccccc1-c1ccccc1)N1C[C@@H]2CNC[C@]2(C(=O)O)C1,7.106
11,CC(C)CN1CC2(CCN(C(=O)C(O)c3ccccc3Cl)CC2)CC1=O (stereo not drawn),-2.667
12,COCCN1C[C@H]2CC[C@@H]1CN(Cc1nc3ccccc3n1C)C2,17.95
13,Cc1cc(=O)[nH]c(NC2CCN(S(=O)(=O)c3ccccc3)CC2)n1,124.4
14,Cc1noc(C)c1CN(C)C(C)c1cccs1 (stereo not drawn),-4.592
15,CC(=O)NC[C@@H]1C=C(C)[C@H](CC(=O)NCCN(C)C)C[C@H]1C(C)C,6.725
16,CSc1ccc(OC(C)C(=O)Nc2cc[nH]n2)cc1 (stereo not drawn),1.482
17,Cc1noc(C)c1-c1nc(C2CCCN(C(=O)CN)C2)ccc1CO (stereo not drawn),107.5
18,Cc1nc(-c2ccc(NCCc3ccc(O)cc3)nc2)[nH]c(=O)c1C,-6.931
19,Cc1noc(C)c1CCNc1nccc(CCC(F)(F)F)n1,1.118
20,O=S1(=O)COCCN1Cc1ccc(F)cc1Cl,116.6

row,Compound,Percent Effect [%]
1,CCOc1ccc(CNC(C)c2cccc(S(=O)(=O)NC)c2)cc1 (stereo not drawn),0.3734
2,Cc1nc(CNCC2CCCN2c2cccnn2)cs1 (stereo not drawn),-2.276
3,Cn1ccnc1CN(CCO)C(=O)c1cc2ccccc2o1,4.663
4,CC(c1cccnc1)N1CCN(CCc2ccccn2)CC1 (stereo not drawn),-1.072
5,c1cc(CN2CCc3c(CN4CCCC4)n[nH]c3C2)ccn1,-1.373
6,CCc1noc(C(C)N2CCC(NS(=O)(=O)c3cccs3)CC2)n1 (stereo not drawn),-6.324
7,Cc1nccn1C1CCCN(C(=O)c2cccc(-n3cccc3)c2)C1 (stereo not drawn),98.3
8,Cc1nn2c(-c3cnn(C)c3)nnc2s1,91.48
9,Cc1noc(Cl)c1CCC(=O)N1CCC(Nc2cccnn2)CC1,97.17
10,Cn1ccc(CN2CCC3(CCCN3CC3CC3)CC2)n1.O=C(O)C(F)(F)F.O=C(O)C(F)(F)F,89.46
11,Cn1cnc2c1C(COCC1CC1)CN(C(=O)c1ccsc1)C2 (stereo not drawn),-2.938
12,CC(=O)Nc1cccc2c1ccn2CC(=O)Nc1n[nH]c(CC(C)C)n1,102.1
13,CC(C)c1nc(C(=O)N(C)c2ccc(Br)cn2)cs1,-16
14,CN1CCCN(C(=O)c2nc3c(o2)CN(S(C)(=O)=O)C3)CC1,89.92
15,Cc1ccc(-c2n[nH]cc2CNCC2CCc3nnc(C)n3C2)cc1 (stereo not drawn),-17.97
16,Cc1ccc(N2CCCC(NCc3nc(C)c(C)o3)C2)nn1 (stereo not drawn),-3.745
17,CCN1CCN(C(=O)c2cc(F)cc3nc(C)c(C)nc23)CC1,-0.6809
18,COCc1cn(C2CCN(Cc3ccc(Cl)s3)CC2)nn1,0.9369
